The source of these data is paper PMC7862700, “An all-to-all approach to the identification of sequence-specific readers for epigenetic DNA modifications on cytosine”.

Holding throughout (experiment): DAPPL (digital affinity profiling via proximity ligation, sequencing); 10 mM Tris-HCl pH 7.5, 50 mM NaCl, 1 mM DTT, 4% glycerol, room temperature, 30 min; GST-TFs on glutathione beads, 16-mer random dsDNA library, 0.1% formaldehyde crosslink after washing; high values mean tight binding
The target in one test is T1, FEV (Homo sapiens, UniProt Q99581 1-238).
T1 sequence: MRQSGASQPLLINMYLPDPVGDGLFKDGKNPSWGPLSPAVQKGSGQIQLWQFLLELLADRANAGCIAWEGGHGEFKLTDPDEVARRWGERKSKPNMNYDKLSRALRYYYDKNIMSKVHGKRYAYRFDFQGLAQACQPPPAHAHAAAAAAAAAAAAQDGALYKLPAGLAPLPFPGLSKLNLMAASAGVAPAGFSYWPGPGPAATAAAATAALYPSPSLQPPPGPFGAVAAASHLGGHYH
The following applies: protein: recombinant; tags: N-terminal GST; dsDNA, one strand shown. The method in brief: (§1)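 Pools were built from human transcription factors expressed in yeast as GST fusions, captured on glutathione beads and DNA-barcoded, along with a tag-only sample. Incubation with 200 nmole of a 16-mer random double-stranded DNA library lasted 30 min at room temperature in Tris/NaCl/DTT/glycerol buffer, and was followed by washing, 0.1% formaldehyde crosslinking, proximity ligation, PCR amplification and Illumina NextSeq500 sequencing. Binding signal is the quotient of each hexamer's read frequency for a factor and its frequency for the tag-only sample.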

For the next test, the target named is ETV5 (Homo sapiens, UniProt P41161 1-510). Particulars: protein: recombinant; tags: N-terminal GST; dsDNA, one strand shown. The method in brief: as §1
Sequence of ETV5 (P41161 whole entry): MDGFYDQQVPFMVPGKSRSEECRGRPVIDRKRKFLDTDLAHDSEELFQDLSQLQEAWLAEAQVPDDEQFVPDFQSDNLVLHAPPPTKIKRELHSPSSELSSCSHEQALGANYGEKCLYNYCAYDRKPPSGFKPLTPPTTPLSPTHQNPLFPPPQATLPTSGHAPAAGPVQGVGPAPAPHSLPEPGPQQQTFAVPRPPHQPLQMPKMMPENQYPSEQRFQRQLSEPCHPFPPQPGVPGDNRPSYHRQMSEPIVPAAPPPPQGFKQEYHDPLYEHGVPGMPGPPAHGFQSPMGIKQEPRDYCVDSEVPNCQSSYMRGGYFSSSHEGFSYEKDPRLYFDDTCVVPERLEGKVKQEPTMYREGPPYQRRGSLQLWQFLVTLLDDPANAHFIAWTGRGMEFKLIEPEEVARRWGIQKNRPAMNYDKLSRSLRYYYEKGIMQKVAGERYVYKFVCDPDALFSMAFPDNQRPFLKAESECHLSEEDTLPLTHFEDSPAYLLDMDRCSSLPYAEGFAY
Another test has as its target HSF1 (Homo sapiens, UniProt Q00613 1-529). The following applies: protein: recombinant; tags: N-terminal GST; chain copies: 3; dsDNA, one strand shown. The method in brief: as §1
In another test the target is T2, SPIC (Homo sapiens, UniProt Q8N5J4 1-248).
T2 sequence: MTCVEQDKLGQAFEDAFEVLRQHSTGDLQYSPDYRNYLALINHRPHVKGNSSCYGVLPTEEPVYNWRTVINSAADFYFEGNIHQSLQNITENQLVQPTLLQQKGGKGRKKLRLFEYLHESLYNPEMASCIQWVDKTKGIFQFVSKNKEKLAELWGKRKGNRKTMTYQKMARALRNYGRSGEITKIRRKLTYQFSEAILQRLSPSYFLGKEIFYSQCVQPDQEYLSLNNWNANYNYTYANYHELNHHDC
Particulars: protein: recombinant; tags: N-terminal GST; dsDNA, one strand shown. The method in brief: as §1

Another test concerns the target ELF4 (Homo sapiens, UniProt Q99607 1-663). Particulars: protein: recombinant; tags: N-terminal GST; dsDNA, one strand shown. The method in brief: as §1
A further test addresses T3, ELK4 (Homo sapiens, UniProt P28324-2 1-405).
T3 sequence: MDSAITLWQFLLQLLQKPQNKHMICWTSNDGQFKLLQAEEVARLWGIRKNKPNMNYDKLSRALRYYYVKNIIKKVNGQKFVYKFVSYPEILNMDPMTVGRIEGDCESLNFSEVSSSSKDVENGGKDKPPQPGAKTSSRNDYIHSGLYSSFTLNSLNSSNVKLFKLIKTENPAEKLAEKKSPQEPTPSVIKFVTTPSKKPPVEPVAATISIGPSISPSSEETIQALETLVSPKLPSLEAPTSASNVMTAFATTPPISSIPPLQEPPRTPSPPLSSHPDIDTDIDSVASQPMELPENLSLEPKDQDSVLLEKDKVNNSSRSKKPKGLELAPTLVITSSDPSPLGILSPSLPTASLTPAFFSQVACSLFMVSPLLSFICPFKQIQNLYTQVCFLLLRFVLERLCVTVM
The following applies: protein: recombinant; tags: N-terminal GST; dsDNA, one strand shown. The method in brief: as §1

Another test concerns the target T4, ETV2 (Homo sapiens, UniProt O00321 1-342).
T4 sequence: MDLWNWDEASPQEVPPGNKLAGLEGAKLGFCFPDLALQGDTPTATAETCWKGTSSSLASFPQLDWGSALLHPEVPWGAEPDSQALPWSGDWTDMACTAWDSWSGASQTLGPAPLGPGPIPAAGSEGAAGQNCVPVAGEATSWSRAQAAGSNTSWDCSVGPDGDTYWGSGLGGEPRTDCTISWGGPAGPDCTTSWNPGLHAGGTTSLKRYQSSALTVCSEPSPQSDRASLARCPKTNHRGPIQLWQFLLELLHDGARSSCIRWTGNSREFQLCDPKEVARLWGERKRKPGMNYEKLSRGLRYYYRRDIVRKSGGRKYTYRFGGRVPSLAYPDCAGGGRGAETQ
Particulars: protein: recombinant; tags: N-terminal GST; dsDNA, one strand shown. The method in brief: as §1

The target of a further test is T5, ELF3 (Homo sapiens, UniProt P78545 1-371).
T5 sequence: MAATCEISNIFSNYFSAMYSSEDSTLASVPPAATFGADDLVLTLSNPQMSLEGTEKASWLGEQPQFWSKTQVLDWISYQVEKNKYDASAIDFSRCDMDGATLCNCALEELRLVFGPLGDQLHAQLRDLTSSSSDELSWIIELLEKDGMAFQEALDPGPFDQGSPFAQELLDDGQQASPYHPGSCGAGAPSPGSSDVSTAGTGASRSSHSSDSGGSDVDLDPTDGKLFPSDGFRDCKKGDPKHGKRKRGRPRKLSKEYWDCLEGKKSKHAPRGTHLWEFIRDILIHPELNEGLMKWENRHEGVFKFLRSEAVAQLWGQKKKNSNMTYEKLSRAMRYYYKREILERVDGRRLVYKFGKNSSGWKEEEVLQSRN
Particulars: protein: recombinant; tags: N-terminal GST; dsDNA, one strand shown. The method in brief:
as §1

The target in another test is CRX (Homo sapiens, UniProt O43186 1-299). Particulars: protein: recombinant; tags: N-terminal GST; dsDNA, one strand shown. The method in brief:
as §1

Another test concerns the target ETV1 (Homo sapiens, UniProt P50549 1-477). Particulars: protein: recombinant; tags: N-terminal GST; dsDNA, one strand shown. The method in brief:
as §1

The target of another test is T6, ERF (Homo sapiens, UniProt P50548 1-548).
T6 sequence: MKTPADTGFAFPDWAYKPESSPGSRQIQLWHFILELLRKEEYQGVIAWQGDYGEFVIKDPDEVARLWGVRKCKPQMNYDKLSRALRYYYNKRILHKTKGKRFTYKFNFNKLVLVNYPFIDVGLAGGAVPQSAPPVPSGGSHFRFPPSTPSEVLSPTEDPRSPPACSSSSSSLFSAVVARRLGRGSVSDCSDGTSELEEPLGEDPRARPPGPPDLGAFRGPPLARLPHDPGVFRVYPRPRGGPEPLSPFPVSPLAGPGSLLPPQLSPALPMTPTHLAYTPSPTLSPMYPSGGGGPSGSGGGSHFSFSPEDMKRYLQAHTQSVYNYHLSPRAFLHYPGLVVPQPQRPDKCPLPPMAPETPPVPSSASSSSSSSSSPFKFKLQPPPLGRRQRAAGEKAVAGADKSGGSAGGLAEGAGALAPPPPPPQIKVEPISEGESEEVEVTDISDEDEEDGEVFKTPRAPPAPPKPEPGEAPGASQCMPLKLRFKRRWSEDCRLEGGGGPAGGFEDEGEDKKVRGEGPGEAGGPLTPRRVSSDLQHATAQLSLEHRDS
Particulars: protein: recombinant; tags: N-terminal GST; dsDNA, one strand shown. The method in brief:
as §1

For another test, the target named is T7, ETV3L (Homo sapiens, UniProt Q6ZN32 1-361).
T7 sequence: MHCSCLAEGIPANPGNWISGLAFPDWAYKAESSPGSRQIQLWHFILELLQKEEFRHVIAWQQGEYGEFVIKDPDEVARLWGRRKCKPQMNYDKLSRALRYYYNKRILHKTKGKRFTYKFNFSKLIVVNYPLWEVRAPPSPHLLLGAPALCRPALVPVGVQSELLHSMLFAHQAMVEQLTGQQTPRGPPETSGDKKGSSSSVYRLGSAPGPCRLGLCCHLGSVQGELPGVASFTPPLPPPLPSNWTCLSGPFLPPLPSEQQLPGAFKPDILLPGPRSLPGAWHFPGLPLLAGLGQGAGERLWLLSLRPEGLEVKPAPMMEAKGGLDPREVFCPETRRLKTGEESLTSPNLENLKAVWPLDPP
The following applies: protein: recombinant; tags: N-terminal GST; dsDNA, one strand shown. The method in brief:
as §1

The next test concerns the target T8, ETS2 (Homo sapiens, UniProt P15036 1-469).
T8 sequence: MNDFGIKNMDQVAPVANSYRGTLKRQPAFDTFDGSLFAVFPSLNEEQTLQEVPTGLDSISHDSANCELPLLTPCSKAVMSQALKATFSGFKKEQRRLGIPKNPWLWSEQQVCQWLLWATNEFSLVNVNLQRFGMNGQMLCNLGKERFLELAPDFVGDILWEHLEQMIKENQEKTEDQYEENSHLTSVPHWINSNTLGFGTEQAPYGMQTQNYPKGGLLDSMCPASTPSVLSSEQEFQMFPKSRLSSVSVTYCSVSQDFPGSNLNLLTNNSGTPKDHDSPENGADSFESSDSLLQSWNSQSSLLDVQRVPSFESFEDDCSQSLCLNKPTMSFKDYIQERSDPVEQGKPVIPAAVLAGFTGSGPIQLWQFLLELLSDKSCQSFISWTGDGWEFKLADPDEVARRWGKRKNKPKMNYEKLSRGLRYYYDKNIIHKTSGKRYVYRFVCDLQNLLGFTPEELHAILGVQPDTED
Particulars: protein: recombinant; tags: N-terminal GST; dsDNA, one strand shown. The method in brief: as §1

The next test deals with T9, SPDEF (Homo sapiens, UniProt O95238 1-335).
T9 sequence: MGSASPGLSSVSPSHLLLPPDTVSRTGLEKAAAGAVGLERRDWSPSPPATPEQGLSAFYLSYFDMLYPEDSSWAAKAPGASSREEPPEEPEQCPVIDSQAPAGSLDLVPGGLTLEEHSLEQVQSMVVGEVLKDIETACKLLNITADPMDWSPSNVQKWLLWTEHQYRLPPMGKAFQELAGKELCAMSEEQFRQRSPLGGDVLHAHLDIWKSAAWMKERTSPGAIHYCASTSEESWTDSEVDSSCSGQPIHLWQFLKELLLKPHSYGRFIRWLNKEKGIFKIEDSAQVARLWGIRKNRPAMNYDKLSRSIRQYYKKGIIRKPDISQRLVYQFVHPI
Particulars: protein: recombinant; tags: N-terminal GST; dsDNA, one strand shown. The method in brief:
as §1

A further test has as its target T10, ETV7 (Homo sapiens, UniProt Q9Y603 1-341).
T10 sequence: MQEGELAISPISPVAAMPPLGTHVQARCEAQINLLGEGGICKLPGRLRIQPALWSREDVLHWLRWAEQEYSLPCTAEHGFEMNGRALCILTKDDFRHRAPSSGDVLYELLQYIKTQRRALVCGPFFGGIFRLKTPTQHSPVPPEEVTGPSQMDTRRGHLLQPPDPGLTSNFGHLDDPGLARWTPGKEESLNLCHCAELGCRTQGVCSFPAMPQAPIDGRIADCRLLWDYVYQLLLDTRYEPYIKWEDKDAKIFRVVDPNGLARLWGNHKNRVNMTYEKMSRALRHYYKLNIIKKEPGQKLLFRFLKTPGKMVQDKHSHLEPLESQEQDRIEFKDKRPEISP
Particulars: protein: recombinant; tags: N-terminal GST; dsDNA, one strand shown. The method in brief:
as §1

A further test addresses T11, ELF5 (Homo sapiens, UniProt Q9UKW6-2 1-255).
T11 sequence: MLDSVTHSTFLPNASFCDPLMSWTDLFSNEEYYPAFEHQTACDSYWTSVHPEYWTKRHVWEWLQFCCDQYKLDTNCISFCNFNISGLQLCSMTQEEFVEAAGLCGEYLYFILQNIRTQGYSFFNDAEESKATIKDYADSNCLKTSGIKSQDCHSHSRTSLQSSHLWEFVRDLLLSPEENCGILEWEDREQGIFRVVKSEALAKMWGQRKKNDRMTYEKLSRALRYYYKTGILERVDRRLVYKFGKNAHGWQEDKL
Particulars: protein: recombinant; tags: N-terminal GST; dsDNA, one strand shown. The method in brief: as §1

In another test the target is T12, ETV3 (Homo sapiens, UniProt P41162-2 1-143).
T12 sequence: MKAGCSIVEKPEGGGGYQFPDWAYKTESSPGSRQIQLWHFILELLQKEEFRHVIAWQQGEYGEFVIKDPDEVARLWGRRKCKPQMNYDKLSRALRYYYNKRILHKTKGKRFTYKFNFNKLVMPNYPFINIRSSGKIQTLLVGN
The following applies: protein: recombinant; tags: N-terminal GST; dsDNA, one strand shown. The method in brief:
as §1

For another test, the target named is ETV6 (Homo sapiens, UniProt P41212 1-452). Particulars: protein: recombinant; tags: N-terminal GST; dsDNA, one strand shown. The method in brief:
as §1

Sequence of ETV6 (P41212 whole entry): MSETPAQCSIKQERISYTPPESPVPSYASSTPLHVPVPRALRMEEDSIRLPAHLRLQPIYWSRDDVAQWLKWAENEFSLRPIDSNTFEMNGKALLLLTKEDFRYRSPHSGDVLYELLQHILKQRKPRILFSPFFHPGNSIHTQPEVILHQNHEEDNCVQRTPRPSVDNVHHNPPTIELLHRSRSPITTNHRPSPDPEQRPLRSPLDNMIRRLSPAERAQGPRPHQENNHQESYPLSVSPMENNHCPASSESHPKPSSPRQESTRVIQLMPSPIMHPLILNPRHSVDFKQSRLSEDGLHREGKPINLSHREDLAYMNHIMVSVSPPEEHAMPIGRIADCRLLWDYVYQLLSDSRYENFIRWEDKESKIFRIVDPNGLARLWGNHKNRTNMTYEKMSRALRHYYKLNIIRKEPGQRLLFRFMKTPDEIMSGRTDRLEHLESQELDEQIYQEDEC
Sequence of ELF4 (Q99607 whole entry): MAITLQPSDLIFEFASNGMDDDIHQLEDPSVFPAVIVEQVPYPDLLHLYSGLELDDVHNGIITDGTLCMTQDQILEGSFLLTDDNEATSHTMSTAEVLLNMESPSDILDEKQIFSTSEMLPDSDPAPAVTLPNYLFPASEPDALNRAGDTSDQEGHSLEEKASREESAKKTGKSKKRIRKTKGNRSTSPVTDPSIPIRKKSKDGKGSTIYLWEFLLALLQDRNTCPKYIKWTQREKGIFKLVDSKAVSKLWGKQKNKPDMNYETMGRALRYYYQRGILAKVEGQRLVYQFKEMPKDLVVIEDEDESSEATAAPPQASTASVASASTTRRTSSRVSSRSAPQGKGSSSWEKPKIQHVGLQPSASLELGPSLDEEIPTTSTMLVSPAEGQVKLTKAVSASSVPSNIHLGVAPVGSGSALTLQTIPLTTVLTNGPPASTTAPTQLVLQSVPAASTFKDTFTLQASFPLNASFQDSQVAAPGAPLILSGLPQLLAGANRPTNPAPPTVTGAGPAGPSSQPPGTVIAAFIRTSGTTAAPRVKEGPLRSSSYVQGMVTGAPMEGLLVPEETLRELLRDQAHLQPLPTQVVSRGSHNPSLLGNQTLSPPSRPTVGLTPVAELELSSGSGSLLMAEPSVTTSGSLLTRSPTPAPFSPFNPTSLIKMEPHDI
Sequence of CRX (O43186 whole entry): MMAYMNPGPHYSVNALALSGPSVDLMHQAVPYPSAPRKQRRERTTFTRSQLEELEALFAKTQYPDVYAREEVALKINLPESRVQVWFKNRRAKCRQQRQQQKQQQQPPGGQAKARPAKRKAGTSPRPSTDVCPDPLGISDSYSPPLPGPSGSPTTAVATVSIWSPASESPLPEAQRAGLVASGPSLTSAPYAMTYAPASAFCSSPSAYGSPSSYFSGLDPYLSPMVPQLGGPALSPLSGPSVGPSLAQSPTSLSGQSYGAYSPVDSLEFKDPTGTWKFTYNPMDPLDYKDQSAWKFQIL
Sequence of HSF1 (Q00613 whole entry): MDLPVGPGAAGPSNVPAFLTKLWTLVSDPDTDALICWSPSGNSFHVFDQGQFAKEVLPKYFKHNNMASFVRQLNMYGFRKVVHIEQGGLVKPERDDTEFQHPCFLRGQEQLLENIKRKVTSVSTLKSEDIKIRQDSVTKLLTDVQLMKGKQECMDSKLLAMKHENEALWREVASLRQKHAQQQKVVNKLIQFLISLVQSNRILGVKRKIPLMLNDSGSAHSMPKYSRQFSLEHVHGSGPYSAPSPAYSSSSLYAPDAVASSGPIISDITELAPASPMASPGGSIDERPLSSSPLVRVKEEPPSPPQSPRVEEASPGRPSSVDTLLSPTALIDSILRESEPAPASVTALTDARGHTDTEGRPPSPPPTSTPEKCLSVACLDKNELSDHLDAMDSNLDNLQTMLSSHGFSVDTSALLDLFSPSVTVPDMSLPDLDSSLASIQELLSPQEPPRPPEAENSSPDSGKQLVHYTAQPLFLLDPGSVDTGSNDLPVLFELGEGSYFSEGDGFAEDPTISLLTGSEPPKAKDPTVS
Sequence of ETV1 (P50549 whole entry): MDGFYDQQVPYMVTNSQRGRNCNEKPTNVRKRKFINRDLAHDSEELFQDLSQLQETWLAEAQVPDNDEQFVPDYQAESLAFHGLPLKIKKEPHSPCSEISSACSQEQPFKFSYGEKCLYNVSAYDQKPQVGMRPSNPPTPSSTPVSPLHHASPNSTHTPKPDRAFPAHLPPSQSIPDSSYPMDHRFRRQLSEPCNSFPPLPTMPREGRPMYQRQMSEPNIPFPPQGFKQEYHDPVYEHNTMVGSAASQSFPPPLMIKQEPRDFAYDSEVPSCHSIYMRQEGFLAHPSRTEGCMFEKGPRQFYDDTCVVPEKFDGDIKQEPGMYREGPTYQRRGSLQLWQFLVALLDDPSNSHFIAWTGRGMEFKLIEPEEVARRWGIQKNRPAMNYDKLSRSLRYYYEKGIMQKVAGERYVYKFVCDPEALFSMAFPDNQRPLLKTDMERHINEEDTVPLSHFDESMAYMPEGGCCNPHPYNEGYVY

For the sequence TTAGGG, the binding signal in the test with FEV is 1.13 fold enrichment (6-mer frequency, TF over GST control); with ETV5 it was 1.16 fold enrichment (6-mer frequency, TF over GST control); with HSF1, 1.48 fold enrichment (6-mer frequency, TF over GST control); with SPIC, 1.04 fold enrichment (6-mer frequency, TF over GST control); in the test with ELF4, 1.16 fold enrichment (6-mer frequency, TF over GST control); with ELK4, 1.02 fold enrichment (6-mer frequency, TF over GST control). Besides, the binding signal with ETV2 is 1.15 fold enrichment (6-mer frequency, TF over GST control); with ELF3, 1.2 fold enrichment (6-mer frequency, TF over GST control); with CRX it was 2.19 fold enrichment (6-mer frequency, TF over GST control); with ETV1, 1.03 fold enrichment (6-mer frequency, TF over GST control); with ERF, 1.21 fold enrichment (6-mer frequency, TF over GST control); with ETV3L it was 1.14 fold enrichment (6-mer frequency, TF over GST control). Further, the binding signal is 1.08 fold enrichment (6-mer frequency, TF over GST control) with ETS2; 1.18 fold enrichment (6-mer frequency, TF over GST control) with SPDEF; 1.06 fold enrichment (6-mer frequency, TF over GST control) in the test with ETV7; 1.11 fold enrichment (6-mer frequency, TF over GST control) with ELF5; 1.11 fold enrichment (6-mer frequency, TF over GST control) with ETV3; 1.08 fold enrichment (6-mer frequency, TF over GST control) with ETV6.
